What all share (experiment): NCI-60 one-dose screen, 48 h (100 = growth as untreated, 0 = no growth, -100 = all killed)
One assay has as its system SR leukemia. The following applies: 10 µM unless noted.
In the next assay the test system is RPMI-8226 leukemia. The following applies: 10 µM.
For the next assay, the system named is OVCAR-8 ovarian. The following applies: 10 µM unless noted.
The subject of the next assay is OVCAR-5 ovarian. The following applies: 10 µM unless noted.
The subject of a further assay is OVCAR-4 ovarian. The following applies: 10 µM unless noted.
Another assay concerns SK-OV-3 ovarian. The following applies: 10 µM.
In a further assay the test system is IGROV1 ovarian. The following applies: 10 µM unless noted.
In another assay the test system is OVCAR-3 ovarian. The following applies: 10 µM unless noted.
The next assay concerns HS 578T breast. The following applies: 10 µM unless noted.
Another assay concerns NCI/ADR-RES ovarian. The following applies: 10 µM unless noted.
The next assay has as its system T-47D breast. The following applies: 10 µM.
In a further assay the test system is BT-549 breast. The following applies: 10 µM unless noted.
A further assay deals with MDA-MB-435 melanoma. The following applies: 10 µM unless noted.
Another assay concerns SW-620 colon. The following applies: 10 µM unless noted.
The next assay relates to MCF7 breast. The following applies: 10 µM unless noted.
A further assay has as its system HCT-116 colon. The following applies: 10 µM unless noted.
A further assay relates to HCC-2998 colon. The following applies: 10 µM unless noted.
The next assay deals with KM12 colon. The following applies: 10 µM unless noted.

Among the data in PubChem BioAssay (NCI) are growth values, retold here.

Compounds without any hit were thinned out: in the full panel of roughly 83,000, 20% have a hit.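 Treatment: one concentration, 48 hours, 96-well format. Scoring: percent growth, with anything below 10 considered active.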 A number with no mark means an inactive call. Active and inactive are the calls of the source.

As for `O=C(Nc1ccc(Cl)c(Cl)c1)NC(CO)(CO)CO`, the growth with SR leukemia was 101%; in the assay with RPMI-8226 leukemia, 96.7%; in the assay on OVCAR-8 ovarian it was 96.8%; with OVCAR-5 ovarian, 94.7%; in the assay with OVCAR-4 ovarian it was 110%; in the assay with SK-OV-3 ovarian, 95.5%. Besides, the growth with IGROV1 ovarian was 100%; in the assay with OVCAR-3 ovarian it was 104%; in the assay with HS 578T breast, 96%; in the assay on NCI/ADR-RES ovarian, 100%; in the assay with T-47D breast, 96%; in the assay with BT-549 breast, 93.8%. The growth in the assay on MDA-MB-435 melanoma is 95.8%; in the assay on SW-620 colon, 101%; in the assay on MCF7 breast, 97.4%; with HCT-116 colon, 101%; with HCC-2998 colon it was 102%; in the assay on KM12 colon, 97.7%.
Regarding `O=C(Nc1nc2ccccc2[nH]1)C(=O)Nc1nc2ccccc2[nH]1`, the growth in the assay with SR leukemia is 89.6%; in the assay with RPMI-8226 leukemia it was 90.8%; in the assay with OVCAR-8 ovarian it was 102%; in the assay on OVCAR-5 ovarian, 88.6%; with OVCAR-4 ovarian, 96.3%; in the assay on SK-OV-3 ovarian, 108%. The growth in the assay on IGROV1 ovarian was 81.9%; in the assay with OVCAR-3 ovarian, 101%; in the assay on HS 578T breast it was 105%; in the assay on NCI/ADR-RES ovarian it was 98.7%; in the assay with T-47D breast it was 95.4%; in the assay with BT-549 breast, 108%. For the same compound, the growth in the assay on MDA-MB-435 melanoma was 101%; in the assay with SW-620 colon, 102%; with MCF7 breast it was 83.9%; in the assay on HCT-116 colon it was 103%; with HCC-2998 colon, 107%.
As to `CSc1ccc(OC(C)=O)cc1C`, the growth in the assay with SR leukemia is 95.7%; in the assay on RPMI-8226 leukemia it was 101%; in the assay with OVCAR-8 ovarian it was 100%; in the assay on OVCAR-5 ovarian it was 99.4%; in the assay on OVCAR-4 ovarian, 99.6%; in the assay with SK-OV-3 ovarian, 95%. The growth is 103% in the assay on IGROV1 ovarian; 106% in the assay on OVCAR-3 ovarian; 103% with HS 578T breast; 103% with NCI/ADR-RES ovarian; 90.6% in the assay with T-47D breast; 98% in the assay with BT-549 breast. In addition, the growth was 91.3% in the assay with MDA-MB-435 melanoma; 105% in the assay with SW-620 colon; 100% in the assay with MCF7 breast; 101% in the assay with HCT-116 colon; 102% in the assay on HCC-2998 colon; 101% with KM12 colon.
With `O=C1/C(=C/c2ccc(F)cc2)CN(Cc2cn(CCNc3ccnc4cc(Cl)ccc34)nn2)C/C1=C\c1ccc(F)cc1`, the growth is -23.7% (active) with SR leukemia; -31% (active) in the assay with RPMI-8226 leukemia; -5.64% (active) in the assay with OVCAR-8 ovarian; -57.6% (active) in the assay with OVCAR-5 ovarian; 23.3% with OVCAR-4 ovarian; -27.1% (active) in the assay with SK-OV-3 ovarian. For the same compound, the growth is 0.407% (active) with IGROV1 ovarian; -39.7% (active) in the assay on OVCAR-3 ovarian; 18.2% in the assay on HS 578T breast; 4.23% (active) with NCI/ADR-RES ovarian; -31.2% (active) in the assay on T-47D breast; -91.1% (active) with BT-549 breast. Also, the growth with MDA-MB-435 melanoma was -86.5% (active); in the assay with SW-620 colon, -70.5% (active); with MCF7 breast, -79.6% (active); in the assay with HCT-116 colon, -84.5% (active); in the assay with HCC-2998 colon, -92.1% (active); with KM12 colon, -71.4% (active).
For `COCCOC1=C(Cl)C(=O)c2ccccc2C1=O`, the growth in the assay on SR leukemia is 0.0172% (active); in the assay with RPMI-8226 leukemia it was 6.59% (active); with OVCAR-8 ovarian, 13.2%; with OVCAR-5 ovarian, 31.6%; with OVCAR-4 ovarian, -21.6% (active); in the assay with SK-OV-3 ovarian it was 87.5%. Further, the growth in the assay with IGROV1 ovarian is 21%; in the assay with OVCAR-3 ovarian, -13.3% (active); in the assay with HS 578T breast, 4.85% (active); in the assay with NCI/ADR-RES ovarian it was 20.4%; in the assay on T-47D breast, -49% (active); with BT-549 breast, -23% (active). Moreover, the growth is 4.68% (active) in the assay with MDA-MB-435 melanoma, -3.69% (active) with SW-620 colon, 15.4% in the assay on MCF7 breast and -13.5% (active) in the assay on HCT-116 colon.
For the compound `CCN1C(=O)C2(Nc3ccccc3S2)c2cc(C)ccc21` (stereo not drawn), the growth in the assay on SR leukemia was 111%; in the assay with RPMI-8226 leukemia it was 92.9%; in the assay with OVCAR-8 ovarian, 97.8%; with OVCAR-5 ovarian, 91.8%; in the assay with OVCAR-4 ovarian, 95.9%; in the assay on SK-OV-3 ovarian, 100%. Besides, the growth in the assay with IGROV1 ovarian is 98.2%; in the assay with OVCAR-3 ovarian it was 108%; with HS 578T breast, 116%; in the assay on NCI/ADR-RES ovarian, 101%; in the assay with T-47D breast it was 93.5%; in the assay on BT-549 breast it was 110%. Also, the growth with MDA-MB-435 melanoma is 102%; in the assay on SW-620 colon it was 96.5%; in the assay on MCF7 breast it was 101%; with HCT-116 colon, 96.7%; in the assay with HCC-2998 colon, 105%; with KM12 colon, 107%.
Take `O=C(Nc1ccc(Cl)c(Cl)c1)OCn1ncc2ccc([N+](=O)[O-])cc21`: the growth with SR leukemia was 76.7%; with RPMI-8226 leukemia, 83.4%; in the assay on OVCAR-8 ovarian it was 89%; in the assay with OVCAR-5 ovarian it was 77.5%; with OVCAR-4 ovarian, 93.6%; in the assay with SK-OV-3 ovarian, 86.2%. Moreover, the growth with IGROV1 ovarian is 75.5%; with OVCAR-3 ovarian it was 85.1%; in the assay on HS 578T breast, 75.4%; in the assay with NCI/ADR-RES ovarian it was 84.1%; in the assay with T-47D breast, 80%; in the assay on BT-549 breast, 78.5%. Further, the growth with MDA-MB-435 melanoma was 94.3%; in the assay on SW-620 colon it was 106%; in the assay on MCF7 breast, 85.9%; with HCT-116 colon it was 80.7%; in the assay with HCC-2998 colon, 93.8%; in the assay with KM12 colon, 86.2%.
For `COC(=O)/C=C1/CCC2C3CCC4=CC(=O)C(Br)CC4(C)C3C(=O)CC12C` (stereo not drawn), the growth in the assay with SR leukemia is 33%; in the assay on RPMI-8226 leukemia it was 61.1%; with OVCAR-8 ovarian, 63.1%; in the assay on OVCAR-5 ovarian it was 112%; in the assay with OVCAR-4 ovarian, 67.8%; in the assay on SK-OV-3 ovarian it was 103%. For the same compound, the growth with IGROV1 ovarian is 25.1%; in the assay on OVCAR-3 ovarian, 89.5%; in the assay on HS 578T breast, 86.7%; in the assay with NCI/ADR-RES ovarian, 81.7%; in the assay on T-47D breast it was 54.8%; in the assay on BT-549 breast, 95.9%. Further, the growth was 76.3% in the assay on MDA-MB-435 melanoma; 69.2% with SW-620 colon; 42.3% in the assay with MCF7 breast; 47.9% in the assay on HCT-116 colon; 62.1% with HCC-2998 colon.
For `COc1cccc(C2C3=C(COC3=O)N(CCO)c3cc4c(cc32)CCC4)c1` (stereo not drawn), the growth in the assay on SR leukemia was 29.4%; in the assay on RPMI-8226 leukemia it was 28.1%; in the assay with OVCAR-8 ovarian, 20.9%; in the assay with OVCAR-5 ovarian it was 32.9%; with OVCAR-4 ovarian, 10.3%; in the assay with SK-OV-3 ovarian, 20.9%. The growth in the assay with IGROV1 ovarian was 8.37% (active); in the assay with OVCAR-3 ovarian, -46% (active); with HS 578T breast, 2.16% (active); in the assay with NCI/ADR-RES ovarian it was -43.2% (active); in the assay on T-47D breast, 77.7%; in the assay on BT-549 breast it was 1.24% (active). For the same compound, the growth with MDA-MB-435 melanoma is -32.7% (active); in the assay with SW-620 colon it was 18.8%; in the assay on MCF7 breast it was 9.39% (active); with HCT-116 colon, -9.32% (active); in the assay on HCC-2998 colon, -20.6% (active); with KM12 colon, -42.8% (active).
